Measured values reported in PubChem BioAssay (NCATS).
Results filed as inconclusive are left out. The source made the active and inactive calls. Calls follow the shape of the dose curve; as a rule, active = well fitted cell-killing curve with a large enough effect; inconclusive = small, poorly fitted or top-dose-only effect; inactive = flat fitted curve, though single readings scatter.

Assay: Cell Viability - LYMP2-010 (AID 981);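 also: cells exposed to compound for 24 hours at 37 °C; nearly all actives have a fitted effect of over 55% in size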
Details: LYMP2-010 lymphoblastoid cell viability, qHTS; series mostly up to 92.2 µM; activity, negative = cytotoxicity: at the top concentration
Outline: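 CellTiter-Glo ATP luminescence measured cytotoxicity after 24 h compound exposure at 37 C. LYMP2-010 cells were seeded at 2500/well, with tetraoctylammonium bromide as control; concentration-response curves gave AC50 values by the Hill equation.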
% is scaled to controls: 0 for no effect and ±100 for the full control effect.

SMILES | activity, negative = cytotoxicity
CC(C#N)CCC#N (centres undefined) | -15.6% (inactive)
Nc1cc(Cl)ccc1Cl | -7.15% (inactive)
Nc1cccc(Cl)c1 | -14.1% (inactive)
ClCc1ccccc1 | -31.2% (inactive)
CCC/C=N/O | -9.5% (inactive)
COc1c(C(C)(C)C)cc([N+](=O)[O-])c(C)c1[N+](=O)[O-] | -14.7% (inactive)
O=S(=O)(Cl)c1ccccc1 | -9.77% (inactive)
C=CCOCC1CO1 (centres undefined) | -12.3% (inactive)
c1ccoc1 | 3.11% (inactive)
Clc1ccccc1 | -3.57% (inactive)
ClC(Cl)(Cl)C(Cl)(Cl)Cl | -3.39% (inactive)
CCOC(=O)C1OC1(C)c1ccccc1 (centres undefined) | -15.3% (inactive)
C/C=C/CC#N | -11.3% (inactive)
ClC(Cl)C(Cl)Cl | -15.2% (inactive)
C=CCCl | -3.13% (inactive)
Oc1c(Cl)cccc1Cl | -4.26% (inactive)
Brc1cccc(-c2ccccc2)c1 | -4.91% (inactive)
C=CCO | -4.51% (inactive)
OCCCCO | -1.8% (inactive)
Nn1cnnc1 | -5.72% (inactive)

SMILES | activity, negative = cytotoxicity
BrCCc1ccccc1 | -6.15% (inactive)
Cc1ccccc1[N+](=O)[O-] | -6.61% (inactive)
CCCCOC(=O)c1ccccc1N | -19.3% (inactive)
Clc1cc(Cl)c(Cl)c(Cl)c1 | -7.6% (inactive)
Cc1ccc(N)c(C)c1 | -21.1% (inactive)
C1CC2OC2CC1C1CO1 (centres undefined) | -4.75% (inactive)
CN(C)C(=O)Cl | 9.57% (inactive)
CC(=O)NNc1ccccc1 | -13.8% (inactive)
Cc1ccc(N=C=O)cc1N=C=O | -13.6% (inactive)
O=C(Cl)OCc1ccccc1 | -26.2% (inactive)
C=CC(=O)OC | -8.83% (inactive)
CCN(CC)N=O | -0.0706% (inactive)
OCC(Cl)CCl (centres undefined) | -26.6% (inactive)
CC(C)CON=O | -10.1% (inactive)
CC[N+](=O)[O-] | 7.42% (inactive)
CC(C)(Cl)[N+](=O)[O-] | -4.56% (inactive)
C[N+](=O)[O-] | -14.5% (inactive)
CC(C)OC(=O)Cc1ccccc1 | -13.1% (inactive)
ClCC(Br)CBr (centres undefined) | -5.93% (inactive)
